In PubChem BioAssay (NCATS):

Experiments:
Assay in all cases: Confirmatory Screen for Target Class Profiling of Small Molecule Inhibitors of Methyltransferases (AID 1745852); for activity change, negative = inhibition: % is set by controls: 0 for no effect and ±100 for the full control effect
[1] = target: Catechol O-methyltransferase (Homo sapiens) (UniProt P21964); conditions: MTase-Glo luminescence, SAH detection, recombinant enzyme; measured here: COMT max response; stronger effect = lower value
[2] = target: Guanidinoacetate N-methyltransferase (Homo sapiens) (UniProt Q14353); conditions: MTase-Glo luminescence, SAH detection, recombinant enzyme; activity change, negative = inhibition: at 85.7 µM (top of the series) unless noted
[3] = target: Nicotinamide N-methyltransferase (Homo sapiens) (UniProt P40261); conditions: MTase-Glo luminescence, SAH detection, recombinant enzyme; measured here: NNMT max response; stronger effect = lower value
[4] = target: Phenylethanolamine N-methyltransferase (Homo sapiens) (UniProt P11086); conditions: MTase-Glo luminescence, SAH detection, recombinant enzyme; measured here: PNMT max response; stronger effect = lower value
Sequence of Phenylethanolamine N-methyltransferase (Homo sapiens) (P11086 whole entry, looked up): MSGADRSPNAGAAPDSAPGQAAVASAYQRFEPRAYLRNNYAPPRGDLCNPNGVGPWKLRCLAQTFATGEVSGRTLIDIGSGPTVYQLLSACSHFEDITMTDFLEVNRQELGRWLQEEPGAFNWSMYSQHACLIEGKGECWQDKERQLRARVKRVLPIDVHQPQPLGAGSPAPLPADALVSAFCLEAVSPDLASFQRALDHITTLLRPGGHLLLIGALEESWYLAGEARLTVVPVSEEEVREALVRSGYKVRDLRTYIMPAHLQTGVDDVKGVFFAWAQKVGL

Sequence of Nicotinamide N-methyltransferase (Homo sapiens) (P40261 whole entry, looked up): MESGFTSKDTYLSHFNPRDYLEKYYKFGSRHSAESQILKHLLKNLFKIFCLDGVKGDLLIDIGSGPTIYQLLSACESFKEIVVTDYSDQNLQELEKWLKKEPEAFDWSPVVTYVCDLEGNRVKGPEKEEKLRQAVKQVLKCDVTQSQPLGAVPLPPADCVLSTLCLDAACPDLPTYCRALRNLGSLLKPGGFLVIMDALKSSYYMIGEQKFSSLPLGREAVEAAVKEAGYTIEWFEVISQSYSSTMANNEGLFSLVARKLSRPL
Sequence of Catechol O-methyltransferase (Homo sapiens) (P21964 whole entry, looked up): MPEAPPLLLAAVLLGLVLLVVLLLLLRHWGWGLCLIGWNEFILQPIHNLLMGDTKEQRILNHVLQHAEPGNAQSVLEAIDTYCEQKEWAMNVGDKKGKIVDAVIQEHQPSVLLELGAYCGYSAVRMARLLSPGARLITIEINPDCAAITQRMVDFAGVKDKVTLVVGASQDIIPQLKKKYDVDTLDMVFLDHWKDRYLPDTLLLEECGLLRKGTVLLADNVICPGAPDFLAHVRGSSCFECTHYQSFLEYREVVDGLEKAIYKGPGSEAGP

What does the source list for `NC(=O)c1ccc(N2CC3CCC(C2)N3CC(F)(F)F)nn1`?
activity [1]: 10.2%; activity change, negative = inhibition [2]: 9.09%; activity [3]: -22.1%; activity [4]: 10.9%
